The results in this text go back to PubChem BioAssay (NCATS).

“And” between values parts separate entries of the source, which are not always exact repeats. Identical values can stand only once. Results filed as inconclusive are left out. Entries that show only a call come without a potency. The source made the active and inactive calls. The call rests on the fitted dose curve; in most records, active means well fitted curve in the direction sought with a large enough effect; inconclusive means small, poorly fitted or top-dose-only effect, or another doubt; inactive means no such curve, though single readings can be large; an effect the other way counts as inactive or inconclusive.

For experiment [1], the system named is Zika virus NS2B-NS3 protease. Nature of the experiment: Primary screen GU AMC qHTS for Zika virus inhibitors (AID 1347154). Further: nearly all actives have a fitted effect of over 70% in size. Further: potency means the concentration at half of the fitted maximal effect. An outline of the steps: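 Fluorogenic AMC-substrate cleavage by noncovalent NS2B-NS3 protease complex (25 nM, pH 8.0 Tris buffer with Tween 20) followed for 15 minutes at room temperature (~20% conversion). Percent inhibition from ex340/em450 signal change, fitted by 4-parameter Hill equation.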

The subject of experiment [2] is Zika virus NS2B-NS3 protease (unlinked complex). Nature of the experiment: Primary screen GU Rhodamine qHTS for Zika virus inhibitors: Unlinked NS2B-NS3 protease assay (AID 1347159). Further: nearly all actives have a fitted effect of over 60% in size. Further: potency means the concentration at half of the fitted maximal effect. The method, boiled down:
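Percent inhibition came from the 15-min rise in Rhodamine110 fluorescence (1.5 microM substrate, ~15% conversion), normalized to no-inhibitor and no-enzyme wells and Hill-fitted. Unlinked protease, 25 nM, pH 8.0 Tris buffer; compounds up to 114 microM, 15-min preincubation.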
Background: qHTS replaces the single test concentration by a dilution series.

For experiment [3], the system named is Zika virus NS2B-NS3 protease (linked construct). Nature of the experiment: Primary screen NINDS Rhodamine qHTS for Zika virus inhibitors (AID 1347160). Further: nearly all actives have a fitted effect of over 55% in size. Further: potency means the concentration at half of the fitted maximal effect. An outline of the steps:
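Rhodamine110-peptide cleavage (1.5 µM substrate) by 25 nM linked NS2B-NS3 enzyme at pH 8.0 (Tris, Tween 20), after 15 min RT preincubation with compounds; 15-min fluorescence change normalized to controls and Hill-fitted.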

Experiment [4] has as its target Lysine-specific demethylase 5B (Homo sapiens) (UniProt Q9UGL1). Nature of the experiment: Optimization screen for KDM5B Histone Demethylases FDH coupled qHTS against the LOPAC library (AID 1347166). The method, boiled down: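 KDM5BDeltaAP (200nM final) in 50mM HEPES pH 7.5, 0.01% Tween-20 was preincubated with compound for 10 min at room temperature. A substrate mix of 12.5uM H3K4Me3, 25uM a-ketoglutarate, ascorbate, Fe2+, NAD+ and formaldehyde dehydrogenase was then added. NADH fluorescence (340/450 nm) was read initially and after 30 min.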

A short description of experiment [5]: Confirmatory screen GU Rhodamine qHTS for Zika virus inhibitors qHTS (AID 1347157). Further: potency means the concentration at half of the fitted maximal effect; nearly all actives have a fitted effect of over 70% in size. Conditions: purified enzyme assay, Rhodamine110 substrate fluorescence, 15 min. The method, boiled down: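 A qHTS format was used, with compound concentrations ranging up to 114 microM. Each compound was preincubated with 25 nM NS2B-NS3 protease, and the substrate was then added at 1.5 microM. Curves were fitted with a 4-parameter Hill model.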

Experiment [6] can be described thus: Confirmatory screen NINDS Rhodamine qHTS for Zika virus inhibitors (AID 1347161). Further: potency means the concentration at half of the fitted maximal effect; nearly all actives have a fitted effect of over 60% in size. The method, boiled down: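 Aprotinin served as in-plate control. Conditions: 25 nM linked NS2B-NS3, pH 8.0 Tris buffer, titrated compounds, 15 min preincubation and 15 min reaction with 1.5 microM Rhod110 substrate at room temperature.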
Experiment [7] deals with Zika virus NS2B-NS3 protease (linked). Nature of the experiment: 384 well plate NINDS AMC confirmatory qHTS for Zika virus inhibitors (AID 1347163). Further: potency means the concentration at half of the fitted maximal effect; nearly all actives have a fitted effect of over 50% in size. Conditions: Recombinant NS2B-NS3 protease, Ac-VKTGKR-AMC fluorescence. An outline of the steps:
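Enzyme (5, 30 or 60 nM final) first met test compounds for ~15 min. The AMC-tagged peptide Ac-VKTGKR-AMC followed at 30 microM. Fluorescence was then recorded at 25 min and scaled against no-enzyme and no-inhibitor wells.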

For experiment [8], the system named is Zika virus NS2B-NS3 protease (linked construct). Nature of the experiment: 384 well plate NINDS Rhodamine confirmatory qHTS for Zika virus inhibitors (AID 1347164).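 Further: fluorescence from protease cleavage of Ac-LKRR-rhodamine 110 substrate; potency means the concentration at half of the fitted maximal effect; nearly all actives have a fitted effect of over 65% in size.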 The method, boiled down: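 Fluorescence at 485/538 nm was measured 25 minutes after adding 10 microM Ac-LKRR-Rd substrate, in the dark at room temperature. The protease (5, 30 or 60 nM final) had been preincubated ~15 minutes with compound; aprotinin as control.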

A short description of experiment [9]: ZIKV-mCherry secondary qHTS for Zika virus inhibitors (AID 1347158). Further: top concentration of the series differs between compounds. The method, boiled down:
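Read-out is percent infection: mCherry-positive Vero cells (nuclear-proximal intensity >450 RFU, 3 SD above negative controls) counted by high-content imaging of Hoechst-stained, PFA-fixed wells after 48-72 h with ZIKV-mCherry at MOI 1 and compound.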

Experiment [10] can be described thus: Vero cells viability qHTS for Zika virus inhibitors (AID 1347167). The method, boiled down:
(§1)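 Luminescent ATP readout (CellTiter Glo) after 30 min at 37 degrees C gives viability; cells in DMEM + 4% FBS were treated 24 to 48 hours with compound, following overnight attachment.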

The nature of experiment [11]: HepG2 cells viability qHTS for Zika virus inhibitors (AID 1347168). An outline of the steps: as §1
Experiment [12] is described as follows: Tertiary RLuc qRT-PCR qHTS assay for Zika virus inhibitors (AID 1347169). Further: potency means the concentration at half of the fitted maximal effect; nearly all actives have a fitted effect of over 55% in size. An outline of the steps:
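Orthogonal cell-based readout: luminescence measured 1-1.5 hrs after adding live-cell Renilla substrate to Vero cells that had been infected with ZIKV-RLuc (MOI 1-2) post-compound, incubated 48-72 hrs at 37 degrees C.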
For orientation: Real-time PCR tracks product formation cycle by cycle.

Chain of Lysine-specific demethylase 5B (Homo sapiens) (Q9UGL1 whole entry, looked up): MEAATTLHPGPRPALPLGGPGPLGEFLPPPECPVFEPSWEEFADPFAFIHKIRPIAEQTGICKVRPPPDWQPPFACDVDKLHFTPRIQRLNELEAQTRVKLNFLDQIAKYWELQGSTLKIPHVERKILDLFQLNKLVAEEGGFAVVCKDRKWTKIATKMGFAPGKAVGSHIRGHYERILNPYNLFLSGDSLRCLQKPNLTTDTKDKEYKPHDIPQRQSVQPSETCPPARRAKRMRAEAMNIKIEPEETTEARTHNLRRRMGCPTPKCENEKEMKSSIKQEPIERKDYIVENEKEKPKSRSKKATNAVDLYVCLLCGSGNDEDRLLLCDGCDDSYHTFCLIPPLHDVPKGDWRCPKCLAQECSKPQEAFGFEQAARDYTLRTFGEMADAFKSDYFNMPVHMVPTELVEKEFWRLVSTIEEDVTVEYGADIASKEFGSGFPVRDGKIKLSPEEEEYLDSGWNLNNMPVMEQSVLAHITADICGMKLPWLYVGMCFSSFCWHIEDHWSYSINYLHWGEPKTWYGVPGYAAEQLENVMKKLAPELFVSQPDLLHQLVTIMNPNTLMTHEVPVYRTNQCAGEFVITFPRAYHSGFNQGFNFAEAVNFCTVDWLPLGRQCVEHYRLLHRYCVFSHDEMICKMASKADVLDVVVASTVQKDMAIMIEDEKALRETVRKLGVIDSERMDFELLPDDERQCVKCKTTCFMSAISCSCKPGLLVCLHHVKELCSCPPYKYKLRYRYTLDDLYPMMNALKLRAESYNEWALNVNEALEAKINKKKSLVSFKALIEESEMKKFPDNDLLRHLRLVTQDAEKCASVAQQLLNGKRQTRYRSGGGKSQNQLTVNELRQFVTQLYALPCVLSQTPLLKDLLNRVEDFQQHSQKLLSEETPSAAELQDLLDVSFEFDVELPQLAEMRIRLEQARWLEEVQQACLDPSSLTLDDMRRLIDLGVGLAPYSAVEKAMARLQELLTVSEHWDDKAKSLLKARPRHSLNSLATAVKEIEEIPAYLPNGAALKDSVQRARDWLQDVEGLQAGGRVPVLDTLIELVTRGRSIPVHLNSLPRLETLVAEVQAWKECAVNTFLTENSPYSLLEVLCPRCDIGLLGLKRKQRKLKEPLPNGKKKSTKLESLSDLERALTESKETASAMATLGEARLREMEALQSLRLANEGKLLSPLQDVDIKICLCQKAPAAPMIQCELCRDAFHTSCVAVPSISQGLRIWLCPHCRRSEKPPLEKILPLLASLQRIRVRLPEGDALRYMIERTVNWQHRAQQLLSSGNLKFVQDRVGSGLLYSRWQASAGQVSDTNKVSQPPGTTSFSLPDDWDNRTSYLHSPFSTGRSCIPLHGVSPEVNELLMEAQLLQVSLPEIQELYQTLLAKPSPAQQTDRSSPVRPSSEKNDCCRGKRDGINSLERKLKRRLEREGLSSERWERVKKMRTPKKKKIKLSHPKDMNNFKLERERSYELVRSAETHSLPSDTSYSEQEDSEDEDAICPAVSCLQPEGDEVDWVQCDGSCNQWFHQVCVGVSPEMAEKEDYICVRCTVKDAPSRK

Take `O=c1[nH]c2ccccc2n1C1CCN(CCCC(c2ccc(F)cc2)c2ccc(F)cc2)CC1`: the Potency entry in [1], in experiment [2] and in experiment [3] was “inactive” each time. Moreover, the molecule was classed as inactive in experiment [4].

For the molecule `C#CCN(C)[C@H](C)Cc1ccccc1`, the Potency result in [1] is “inactive”.

As for `N#CC(C#N)=Cc1ccc(O)c(O)c1`, the Potency result in experiment [1] was “inactive”.

Consider `CCN(CC)CCOC(=O)C(O)(c1ccccc1)c1ccccc1`, for which the Potency entry in [1] was “inactive”.

`O=c1oc2ccccc2c(O)c1C(CC(O)c1ccc(-c2ccc(Br)cc2)cc1)c1ccccc1` (centres undefined): the Potency in [1] was 14.1 µM (active); in experiment [5], 7.94 µM (active); in experiment [6] it was 3.16 µM (active); in experiment [7], 31.6 µM (active); in [8], 6.31 µM (active).

As to `Oc1ccc(Cl)cc1Cc1ccccc1`, the Potency entry in [1] is “inactive”.

Consider `NCCc1cc(O)c(O)cc1O`, for which the Potency in experiment [1] is 4.55 µM (active) and 21.2 µM (active).

As to `CC[N+]1(C)CCCC(OC(=O)C(O)(c2ccccc2)c2ccccc2)C1` (centres undefined), the Potency entry in experiment [1] was “inactive”.

`CCOP(=S)(OCC)Oc1cc(C)nc(C(C)C)n1`: the Potency result in [1] was “inactive”.

Regarding `COc1ccc2c(c1OC)CN1CCc3cc4c(cc3C1C2)OCO4` (centres undefined), the Potency result in experiment [1] is “inactive”.

`CC(=O)Nc1cc([As](=O)(O)O)ccc1O`: the Potency result in [1] was “inactive”.

With `C=CCN1CC[C@]23c4c5ccc(O)c4O[C@H]2C(=O)CC[C@@]3(O)[C@H]1C5`, the Potency result in experiment [1] is “inactive”.

Turning to `Clc1cccc(N2CCNCC2)c1`, the Potency result in [1] is “inactive”.

For the molecule `NP(N)(=O)NC(=O)c1ccc(F)cc1`, the Potency result in experiment [1] is “inactive”.

`CC1OC(C)OC(C)O1` (centres undefined): the Potency entry in experiment [1] was “inactive”.

For `O=C(O)C(=O)c1cn(Cc2ccccc2)c2ccc(-c3ccc(OC(F)(F)F)cc3)cc12`, the Potency in experiment [1] is 6.07 µM (active); in experiment [5], 1.24 µM (active) and 1.56 µM (active); in experiment [2], 1.58 µM (active); in experiment [3] it was 2.51 µM (active); in experiment [6], 1.24 µM (active) and 1.75 µM (active); in [7] it was 11.2 µM (active). Moreover, the Potency in [8] is 12.6 µM (active) and 3.16 µM (active). For the same molecule, the outcome in experiment [9], in experiment [10] and in [11] was inactive.

Take `O=[N+]([O-])c1cc([As](=O)(O)O)ccc1O`: the Potency result in experiment [1] is “inactive”.

As for `CN(C)CCc1ccc(O)cc1`, in experiment [1], the Potency result is “inactive”.

With `O=P1(NCCCl)OCCCN1CCCl` (centres undefined), in experiment [1], the Potency entry is “inactive”.

For the molecule `Cc1cc(SCc2sc(-c3ccc(C(F)(F)F)c(F)c3)nc2C)ccc1OCC(=O)O`, the Potency in experiment [1] was 7.64 µM (active); in experiment [5], 2.21 µM (active); in experiment [2], 2.82 µM (active); in experiment [3] it was 1.78 µM (active); in experiment [6] it was 1.75 µM (active) and 1.96 µM (active) and 1.97 µM (active); in experiment [7], 39.8 µM (active). In addition, the Potency was 35.5 µM (active) in experiment [8] and 23.4 µM (active) in [12]. Also, the call in [10] and in experiment [11] was inactive.

On to `COC[C@@H](NC(C)=O)C(=O)NCc1ccccc1`, for which the Potency result in experiment [1] is “inactive”.

As to `CNC(=O)c1ccc(N2C(=S)N(c3ccc(C#N)c(C(F)(F)F)c3)C(=O)C23CCC3)cc1F`, the Potency result in experiment [1], in [2] and in experiment [3] was “inactive” in each case.

For the molecule `C[C@]12C/C(=C/O)C(=O)C[C@@H]1CC[C@@H]1[C@@H]2CC[C@@]2(C)[C@H]1CC[C@]2(C)O`, the Potency result in experiment [1] is “inactive”.

As for `C=C1C[C@@H]2[C@H](CC[C@]3(C)C(=O)CC[C@@H]23)[C@@]2(C)C=CC(=O)C=C12`, the Potency result in experiment [1] is “inactive”.

For the molecule `C#CCOC(C(=O)OCCN(C)C)(c1ccccc1)c1ccccc1`, the Potency entry in experiment [1] is “inactive”.

With `CCOC(=O)C1(c2ccccc2)CCN(CCC(C#N)(c2ccccc2)c2ccccc2)CC1`, the Potency entry in experiment [1] is “inactive”.

Consider `CC(O)(CS(=O)(=O)c1ccc(F)cc1)C(=O)Nc1ccc(C#N)c(C(F)(F)F)c1` (centres undefined), for which the Potency entry in experiment [1], in experiment [2] and in experiment [3] was “inactive” each time. For the same molecule, the result in experiment [4] was inactive.

Turning to `CNC(=O)N1N=C(c2ccc(N)cc2)c2cc3c(cc2CC1C)OCO3` (centres undefined), the Potency result in experiment [1], in [2] and in experiment [3] was “inactive” in each case.

As to `Oc1ccccc1-c1ccccc1`, the Potency result in experiment [1] was “inactive”.

Regarding `c1ccc2c(c1)Nc1ccccc1S2`, the Potency result in [1] was “inactive”.

As for `COC[C@H]1OC(=O)c2coc3c2[C@@]1(C)C1=C(C3=O)C2CCC(=O)[C@@]2(C)C[C@H]1OC(C)=O` (some centres undefined), the Potency result in [1], in experiment [2] and in [3] was “inactive” in each case. Moreover, in [4], the call was inactive.

Regarding `CC[N+](CC)(CC)CC`, the Potency result in experiment [1] was “inactive”.

Consider `CCCC(C)(COC(N)=O)COC(=O)NC(C)C` (centres undefined), for which the Potency entry in experiment [1] is “inactive”. For the same molecule, the call in experiment [4] was inactive.

On to `O=C1NCN(c2ccccc2)C12CCN(CC1COc3ccccc3O1)CC2` (centres undefined), for which the Potency entry in experiment [1] is “inactive”. Besides, the call in [4] was inactive.

Take `Nc1ccncc1`: the Potency result in [1] was “inactive”. In [4], the call was inactive.

Turning to `NN=C(N)N`, the Potency entry in [1] is “inactive”. Further, the molecule was called inactive in experiment [4].

For the molecule `C[C@@H]1O[C@@H](O[C@H]2C[C@@H](O)[C@]3(CO)[C@H]4[C@H](O)C[C@]5(C)[C@@H](C6=CC(=O)OC6)CC[C@]5(O)[C@@H]4CC[C@]3(O)C2)[C@H](O)[C@H](O)[C@H]1O`, the Potency entry in experiment [1], in experiment [2] and in experiment [3] was “inactive” in each case. Besides, the outcome in [4], in [10] and in [11] was inactive. In addition, the Potency in experiment [12] is 117 nM (active) and 58.7 nM (active).

For `CC(=O)[C@H]1CC[C@H]2[C@@H]3CC[C@H]4C[C@H](O)CC[C@]4(C)[C@H]3C(=O)C[C@]12C`, the Potency result in experiment [1] was “inactive”. In addition, the molecule was classed as inactive in [4].
